This passage reports composite z-score, composite Z-score and z-score results from PubChem BioAssay.

Activity calls are given as the source filed them.

In one experiment the target is Albumin (Bos taurus) (UniProt P02769). Description: bovine serum albumin binders on microarray, profiling panel, artefact control for SMM control protein annotation, biochemical, small-molecule microarray, Alexa647 label, 635/667 nm fluorescence (AID 1118).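 Note: score merges 667 nm emission intensity and signal-to-noise per printed compound spot.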 The note with it: BSA-A647 binding, fluorescence 635 nm, higher = more signal.
Sequence of Albumin (Bos taurus) (P02769 whole entry, looked up): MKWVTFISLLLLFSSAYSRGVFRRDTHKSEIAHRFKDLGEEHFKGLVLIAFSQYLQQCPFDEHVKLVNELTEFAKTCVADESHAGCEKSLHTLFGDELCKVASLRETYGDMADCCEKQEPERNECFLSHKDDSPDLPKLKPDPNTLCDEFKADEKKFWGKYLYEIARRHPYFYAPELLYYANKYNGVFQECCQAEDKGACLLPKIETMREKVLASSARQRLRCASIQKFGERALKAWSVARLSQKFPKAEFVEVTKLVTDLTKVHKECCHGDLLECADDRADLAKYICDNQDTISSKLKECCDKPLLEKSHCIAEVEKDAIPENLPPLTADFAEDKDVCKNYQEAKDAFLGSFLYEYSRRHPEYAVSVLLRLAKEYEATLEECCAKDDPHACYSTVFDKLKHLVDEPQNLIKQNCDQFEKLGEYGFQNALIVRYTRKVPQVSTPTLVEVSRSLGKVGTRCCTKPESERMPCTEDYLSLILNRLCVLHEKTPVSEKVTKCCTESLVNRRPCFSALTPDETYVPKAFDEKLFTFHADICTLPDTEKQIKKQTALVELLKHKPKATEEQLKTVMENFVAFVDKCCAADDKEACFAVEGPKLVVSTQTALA
The nature of experiment [1]: small-molecule microarray binders of probe aXIP, primary screen, biochemical, NeuroSMM set, 635/667 nm fluorescence (AID 1119).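 Note: probe is the protein aXip251-270 applied at 1 µg/mL to compound-printed slides; binding of probe to printed compounds measured as 667 nm fluorescence plus signal to noise.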 The note with it: higher = more signal, called active from +8 up or from −8 down.
A short description of experiment [2]: small-molecule binders of probe aNOTCH3, primary screen, biochemical, small-molecule microarray, 635/667 nm fluorescence (AID 1120).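 Note: probe is a biotin-tagged antibody raised against NOTCH3 rather than NOTCH3 protein; score merges spot fluorescence near 667 nm with spot signal to noise.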 The note with it: higher = more signal.
Experiment [3] can be described thus: small-molecule binders of probe aNOTCH2, primary screen, biochemical, small-molecule microarray, 635/667 nm fluorescence (AID 1121).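 Note: score merges feature fluorescence read at 667 nm with its signal to noise.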 The note with it: higher = more signal.
For experiment [4], the target named is Carbonic anhydrase 2 (Homo sapiens) (UniProt P00918). Description: CAII small-molecule binders, profiling panel, biochemical, small-molecule microarray, Alexa647-labelled CAII (AID 1122). The conditions noted are these: CAII-A647 binding fluorescence, higher = more signal.
Experiment [5] in a line: COS7 lysate on small-molecule microarray, probe aHis, 635 nm (AID 1123).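 Note: z-score combines 667nm fluorescence intensity with signal-to-noise per printed compound spot.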 The note with it: COS7 cell lysate, fluorescence, higher = more signal.
A short description of experiment [6]: compound binding in COS7 lysate, probe aLAP1, primary screen, cell lysate, small-molecule microarray (AID 1124).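 Note: lysate comes from COS7 cells expressing LAP1 and is applied at 0.3 µg/mL; score merges spot fluorescence near 667 nm with signal-to-noise over triplicate slides.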 The note with it: probe aLAP1, fluorescence, higher = more signal.
In another experiment the test system is Sam68 (KHDRBS1). Description: Sam68 small-molecule binders, primary screen, biochemical, small-molecule microarray, 635 nm fluorescence (AID 1125).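 Note: score merges 667 nm channel intensity with signal to noise over triplicate slides.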 The conditions noted are these: small-molecule microarray binding, higher = more signal.
Experiment [7] concerns Chordin-like protein 2 (CHRDL2). As to the kind of experiment: CHRDL2 small-molecule binders, primary screen, biochemical, small-molecule microarray, 635 nm fluorescence (AID 1126).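 Note: printed compound slides probed with Chrdl2 protein at 4 µg/mL for 1 h at 4 C; score merges 667 nm emission intensity with signal to noise over three replicate slides.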 The note with it: small-molecule microarray binding, fluorescence 635 nm; higher = more signal.
Experiment [8] concerns the target Concanavalin-A (Canavalia ensiformis) (UniProt P02866). Description: ConA small-molecule binders, primary screen, artefact control for SMM control protein annotation, biochemical, small-molecule microarray, Alexa647 label, 635 nm (AID 1127).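 Note: z combines 667 nm emission intensity with signal-to-noise across three replicate slides.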 The conditions noted are these: ConA-A647 binding fluorescence, higher = more signal.
Experiment [9] is described as follows: anti-His antibody binders, primary screen, artefact control for SMM control protein annotation, biochemical, small-molecule microarray, 635 nm fluorescence (AID 1128).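 Note: score merges feature fluorescence with signal-to-noise for each printed compound spot.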 The note with it: anti-His Alexa647 antibody binding, higher = more signal.
The subject of experiment [10] is Human papillomavirus type 1a E7 protein (residues 1-88). Description: HPV1a E7 small-molecule binders, primary screen, biochemical, small-molecule microarray, residues 1-88, 635 nm (AID 1129). The note with it: small-molecule microarray binding, fluorescence 635 nm; higher = more signal.
In experiment [11] the target is Focal adhesion kinase 1 (Homo sapiens) (UniProt Q05397). Description: small-molecule microarray binders of FAK, primary screen, biochemical, 635/667 nm fluorescence, BSA, DTT (AID 1130).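 Note: composite of spot emission at 667 nm and signal to noise over triplicate slides.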 The note with it: PTK2 binding, 635 nm fluorescence, higher = more signal.
Sequence of Focal adhesion kinase 1 (Homo sapiens) (Q05397 whole entry, looked up): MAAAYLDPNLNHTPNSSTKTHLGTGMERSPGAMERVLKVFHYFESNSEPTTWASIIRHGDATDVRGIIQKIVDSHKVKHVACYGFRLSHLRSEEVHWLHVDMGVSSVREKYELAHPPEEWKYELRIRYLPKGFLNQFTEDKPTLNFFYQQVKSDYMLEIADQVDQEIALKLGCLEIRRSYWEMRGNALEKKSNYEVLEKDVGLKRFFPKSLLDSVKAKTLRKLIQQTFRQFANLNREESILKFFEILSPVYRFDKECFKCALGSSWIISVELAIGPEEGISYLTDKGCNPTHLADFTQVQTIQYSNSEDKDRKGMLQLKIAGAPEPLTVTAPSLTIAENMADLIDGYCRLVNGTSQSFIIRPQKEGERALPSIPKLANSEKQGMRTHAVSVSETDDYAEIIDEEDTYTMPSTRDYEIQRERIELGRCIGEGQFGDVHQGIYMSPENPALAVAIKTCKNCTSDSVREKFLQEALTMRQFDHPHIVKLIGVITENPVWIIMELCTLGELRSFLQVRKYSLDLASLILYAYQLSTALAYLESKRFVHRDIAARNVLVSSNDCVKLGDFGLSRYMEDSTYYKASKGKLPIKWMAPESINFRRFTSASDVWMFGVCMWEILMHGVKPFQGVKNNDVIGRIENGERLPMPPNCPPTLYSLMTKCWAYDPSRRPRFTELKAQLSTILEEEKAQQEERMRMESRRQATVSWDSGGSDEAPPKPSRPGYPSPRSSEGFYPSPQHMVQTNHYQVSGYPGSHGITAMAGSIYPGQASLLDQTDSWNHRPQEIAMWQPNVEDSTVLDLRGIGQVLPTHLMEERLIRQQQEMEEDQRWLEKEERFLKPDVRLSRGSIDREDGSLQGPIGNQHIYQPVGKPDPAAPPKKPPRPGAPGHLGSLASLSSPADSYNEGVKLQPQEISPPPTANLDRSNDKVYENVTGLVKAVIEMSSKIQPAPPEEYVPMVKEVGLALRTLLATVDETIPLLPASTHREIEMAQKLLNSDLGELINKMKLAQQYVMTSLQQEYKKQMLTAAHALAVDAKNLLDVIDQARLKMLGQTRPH
Experiment [12] concerns Fibrinogen (Alexa647-labelled). As to the kind of experiment: fibrinogen binders on compound microarrays, profiling panel, artefact control for SMM control-protein annotation, biochemical, small-molecule microarray, 635/667 nm fluorescence (AID 1131).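 Note: z-score merges 667 nm fluorescence with per-spot signal-to-noise over triplicate slides.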 The conditions noted are these: fibrinogen-A647 binding fluorescence, higher = more signal.
Experiment [13] concerns the target Follistatin (Homo sapiens) (UniProt P19883). As to the kind of experiment: follistatin binders on small-molecule microarrays, primary screen, biochemical, small-molecule microarray, 635/667 nm fluorescence (AID 1132). The conditions noted are these: FST binding, 635 nm fluorescence, higher = more signal.
For experiment [14], the target named is Fibroblast growth factor 2 (Homo sapiens) (UniProt P09038). As to the kind of experiment: FGF2 binders on small-molecule microarrays, primary screen, biochemical, small-molecule microarray, 635/667 nm fluorescence (AID 1133). The note with it: small-molecule microarray binding, FGF2, fluorescence 635/667; higher = more signal.
Sequence of Fibroblast growth factor 2 (Homo sapiens) (P09038 whole entry, looked up): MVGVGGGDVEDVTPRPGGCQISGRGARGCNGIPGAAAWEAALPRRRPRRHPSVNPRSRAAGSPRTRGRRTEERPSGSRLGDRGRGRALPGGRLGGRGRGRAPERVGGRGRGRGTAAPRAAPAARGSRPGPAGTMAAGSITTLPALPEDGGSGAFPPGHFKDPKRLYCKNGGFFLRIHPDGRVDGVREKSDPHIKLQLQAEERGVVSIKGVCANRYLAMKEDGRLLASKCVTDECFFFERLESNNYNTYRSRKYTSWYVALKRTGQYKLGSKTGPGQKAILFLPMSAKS
A short description of experiment [15]: mitochondrial membrane potential change in A549 cells, profiling panel, cell-based, JC-1 fluorescence, basal, 24 h, 100 nL (AID 1138).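 Note: A549 lung adenocarcinoma cells under basal conditions with no added stimulus; test concentration not given here.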 The note with it: higher = more signal.
Another experiment deals with Lefty1. As to the kind of experiment: Lefty1 binders on small-molecule microarrays, primary screen, biochemical, small-molecule microarray, 635/667 nm fluorescence (AID 1139). The conditions noted are these: small-molecule microarray binding, fluorescence 635/667; higher = more signal.
For experiment [16], the system named is wheat germ agglutinin (Triticum aestivum), Alexa647-labelled. As to the kind of experiment: wheat germ agglutinin binders on compound microarrays, profiling panel, artefact control for SMM control-protein annotation, biochemical, small-molecule microarray, 635/667 nm fluorescence (AID 1140).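 Note: score merges 667 nm feature emission with signal to noise over triplicate slides.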 The note with it: WGA-A647 binding, 635 nm fluorescence, higher = more signal.

Experiment [17] deals with Luciferin 4-monooxygenase (Photinus pyralis) (UniProt P08659). Description: firefly luciferase enzyme inhibitors, primary screen, biochemical, luminescence, purified enzyme, 2006 set (AID 1141).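 Note: cell-free assay with purified firefly luciferase at 100 ng per well in PBS; test concentration not given here.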 The note with it: SteadyGlo luminescence, 30 min, higher = more signal, called active from +8 up or from −8 down.
Sequence of Luciferin 4-monooxygenase (Photinus pyralis) (P08659 whole entry, looked up): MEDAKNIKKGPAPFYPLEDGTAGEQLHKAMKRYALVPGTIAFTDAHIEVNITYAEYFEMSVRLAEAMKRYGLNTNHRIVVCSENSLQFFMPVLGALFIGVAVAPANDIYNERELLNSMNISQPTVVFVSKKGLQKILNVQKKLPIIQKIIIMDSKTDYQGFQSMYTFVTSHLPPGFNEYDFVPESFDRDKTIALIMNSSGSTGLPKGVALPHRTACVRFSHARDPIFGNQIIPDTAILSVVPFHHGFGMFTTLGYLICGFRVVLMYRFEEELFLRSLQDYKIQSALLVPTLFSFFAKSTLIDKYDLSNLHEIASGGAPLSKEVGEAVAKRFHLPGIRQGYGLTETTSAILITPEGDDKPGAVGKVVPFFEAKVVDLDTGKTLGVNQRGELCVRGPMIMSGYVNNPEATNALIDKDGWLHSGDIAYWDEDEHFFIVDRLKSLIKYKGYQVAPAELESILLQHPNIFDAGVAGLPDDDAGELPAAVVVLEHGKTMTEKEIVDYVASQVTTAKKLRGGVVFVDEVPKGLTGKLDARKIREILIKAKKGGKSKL

Sequence of Concanavalin-A (Canavalia ensiformis) (P02866 whole entry, looked up): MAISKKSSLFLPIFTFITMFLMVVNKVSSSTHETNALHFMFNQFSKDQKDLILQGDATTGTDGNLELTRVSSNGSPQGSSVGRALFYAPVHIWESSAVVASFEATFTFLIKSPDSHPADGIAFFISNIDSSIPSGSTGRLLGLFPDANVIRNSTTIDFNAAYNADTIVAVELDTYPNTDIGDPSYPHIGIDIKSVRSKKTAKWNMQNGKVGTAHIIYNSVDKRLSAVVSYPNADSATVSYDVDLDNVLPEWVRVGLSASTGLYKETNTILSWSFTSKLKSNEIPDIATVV
Sequence of Follistatin (Homo sapiens) (P19883 whole entry, looked up): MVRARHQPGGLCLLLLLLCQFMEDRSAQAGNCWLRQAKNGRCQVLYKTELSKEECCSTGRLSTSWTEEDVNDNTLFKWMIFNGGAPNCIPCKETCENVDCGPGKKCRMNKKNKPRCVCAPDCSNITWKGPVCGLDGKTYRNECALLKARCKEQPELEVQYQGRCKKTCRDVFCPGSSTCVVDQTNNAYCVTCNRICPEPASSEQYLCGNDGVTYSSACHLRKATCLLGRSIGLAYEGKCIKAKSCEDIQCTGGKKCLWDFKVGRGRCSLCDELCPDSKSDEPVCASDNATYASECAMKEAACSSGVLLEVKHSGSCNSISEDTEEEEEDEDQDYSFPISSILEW

Regarding `CCOC(=O)[C@H](CC(C)C)NC(=O)CCC1CC(OC(=O)NCc2ccc3c(c2)OCO3)CC2(CCCC(COC(=O)NCCOC)O2)O1` (stereo not given in full), the composite z-score with Albumin (Bos taurus) was -0.398; in experiment [2], 0.0208; in experiment [3], -0.166; in experiment [4], 0.152; in [5] it was 0.57; in experiment [6], 0.0898. For the same molecule, the composite z-score in the experiment with Sam68 (KHDRBS1) was 0.911; in experiment [7] it was 0.293; in experiment [8] it was 0.858; in experiment [9], 0.418; in [10] it was 0.758; in experiment [11], -0.379. The composite z-score in experiment [12] turned out to be 0.942; in experiment [13] it was 0.589; in [14] it was 0.725; with Lefty1, 0.847; in [16] it was 0.609. Moreover, the composite Z-score in experiment [1] is -0.0756 (inactive). Also, the figures for the z-score in experiment [15] and in experiment [17] were -0.119 and 0.713 (inactive), respectively.
As for `CC(C)CON=C1C[C@@H](O)[C@@H](O)[C@@H]2[C@@H]3C(=O)N(C(C)(C)C)C(=O)[C@@H]3CC[C@@H]12`, the composite z-score with Albumin (Bos taurus) is -0.708; in [2] it was -0.157; in experiment [3], -0.14; in experiment [4] it was -0.488; in experiment [5], -0.75; in experiment [6], -0.0854. In addition, the composite z-score in the experiment on Sam68 (KHDRBS1) is 0.845; in experiment [7] it was 1.5; in experiment [8], -1.21; in experiment [9] it was -0.587; in [10], -0.537; in experiment [11], -0.577. For the same molecule, the composite z-score in experiment [12] is -0.766; in [13], 1.39; in experiment [14] it was 1.46; in the experiment with Lefty1, 1.51; in experiment [16], -0.804. For the same molecule, the composite Z-score in [1] was 0.11 (inactive). In addition, the z-score is -0.832 in [15] and 0.444 (inactive) in [17].
`C[C@@H]1CC[C@H]2C(=O)O[C@@H](COc3ccc(C(C)(C)C)cc3)CN2[C@H]1c1ccc(Br)cc1`: the composite z-score is 0.425 with Albumin (Bos taurus); -0.0663 in experiment [2]; -0.164 in [3]; -0.0795 in [4]; 1.39 in experiment [5]; 0.21 in [6]. Also, the composite z-score is 0.292 in the experiment with Sam68 (KHDRBS1); 0.329 in experiment [7]; 0.721 in experiment [8]; -0.0988 in [9]; -0.153 in [10]; -0.171 in experiment [11]. Further, the composite z-score in experiment [12] worked out at 0.407; in [13], 0.0252; in experiment [14], 0.0914; with Lefty1, 0.135; in experiment [16], 0.0196. Also, the composite Z-score in experiment [1] is 0.289 (inactive). Moreover, the z-score in [15] is 0.784; in experiment [17], 0.104 (inactive).
As for `CCOC(=O)CCN1C(=O)[C@H]2[C@H]3[C@H](O)[C@H](O)CC(=NOCC=C(C)CCC=C(C)C)[C@H]3CC[C@H]2C1=O`, the composite z-score with Albumin (Bos taurus) is -0.269; in experiment [2], 0.179; in experiment [3] it was -0.167; in [4] it was -0.276; in experiment [5], -0.405; in experiment [6], -0.192. The composite z-score is 0.458 in the experiment with Sam68 (KHDRBS1); -0.178 in [7]; 0.116 in experiment [8]; -1.12 in [9]; -0.251 in [10]; -0.0341 in [11]. Further, the composite z-score in [12] was -0.161; in experiment [13], -0.975; in experiment [14], 0.404; in the experiment with Lefty1, -0.893; in experiment [16] it was -0.503. In addition, in experiment [1], the composite Z-score was -0.113 (inactive). Moreover, the z-score was 0.64 in experiment [15] and 0.0499 (inactive) in [17].
On to `C#CCCCON=C1C[C@@H](O)[C@@H](O)[C@@H]2[C@@H]3C(=O)N(C4CCCCC4)C(=O)[C@@H]3CC[C@@H]12`, for which the composite z-score was 0.42 with Albumin (Bos taurus); -0.11 in experiment [2]; -0.129 in experiment [3]; 0.621 in experiment [4]; 0.65 in experiment [5]; 0.172 in [6]. The composite z-score in the experiment on Sam68 (KHDRBS1) was -0.513; in experiment [7], 0.422; in [8], 0.335; in experiment [9] it was 0.16; in experiment [10], 0.256; in [11], 0.394. For the same molecule, the composite z-score in experiment [12] was 0.486; in experiment [13] it was 0.513; in experiment [14], 0.0704; in the experiment on Lefty1, 0.363; in experiment [16], 0.329. The composite Z-score in experiment [1] is 0.0436 (inactive). For the same molecule, the z-score in experiment [15] was -0.404; in [17], -0.0138 (inactive).
